Compounds without any hit were thinned out: in the full panel of roughly 83,000, 20% have a hit.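 Activity criterion: percent growth below 10, measured after cells in 96-well plates were exposed to a single compound concentration for 48 hours.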 Unmarked numbers belong to inactive results. Calls of active or inactive are those of the source. Where a SMILES comes first, the peptide text is derived from it. Bridges are numbered along the chain shown (N, C = ends). [ ]: non-standard residue; d: D form. The star is where a group is joined. ξ: configuration not given here. ξNMePhe(4-NMe2) = CNC(Cc1ccc(N(C)C)cc1)C(=O)O; Picolinoyl(3-OH) = O=C(c1ncccc1O)*; ξPip(4-oxo) = O=C1CCNC(C(=O)O)C1; Phg = N[CH](C(=O)O)c1ccccc1; Abu = CC[CH](N)C(=O)O
What follows are molecules tested on NCI-H322M lung (assay: NCI-60 one-dose screen, 48 h (100 = growth as untreated, 0 = no growth, -100 = all killed)). Conditions: 10 µM.
Work on `Nc1nc2c(c(-c3nc(N)nc4c3CCc3ccccc3-4)n1)CCc1ccccc1-2` yielded a growth of 115%. With `CCOC(=O)CCCS(C)(=O)=O` the growth was 120%. `COc1ccccc1NC(=O)C1=C(C)NC(C)=C(C(=O)Nc2ccccc2OC)C1c1cccc([N+](=O)[O-])c1` gave a growth of 91.2%. `O=C(c1ccccc1)C1CCC1` was tested, and the growth was 101%. In the case of `CCOC(=O)C(=O)C=P(c1ccccc1)(c1ccccc1)c1ccccc1`, the growth is reported as 98.2%. For `O=[N+]([O-])c1cccc(C(F)(F)F)c1`, the growth was 132%. `CCCC(=O)Nc1ccc2c(c1)CN1C(=O)c3ccccc3C1=N2` gave a growth of 99.1%. Molecule `CC(C)=NNc1ccc([N+](=O)[O-])cc1[N+](=O)[O-]` has a growth of 87.9%. For `CC(=O)OCC1=CC2OC(=O)C3=COC(OC4OC(CO)C(O)C(O)C4O)C1C32` (stereo unspecified), the growth was 104%. Molecule `COc1nc(N)nc2c1ncn2C1OC(CO)CC1O` (stereo unspecified) has a growth of 96.8%. Molecule `Nc1ccc(C(=O)c2ccc(N)c(Br)c2)cc1Br` has a growth of 65.5%. `CO[C@H]1C[C@@H]2CC[C@@H](C)[C@@](O)(O2)C(=O)C(=O)N2CCCC[C@H]2C(=O)O[C@H]([C@H](C)C[C@@H]2CC[C@@H](O)[C@H](OC)C2)CC(=O)[C@H](C)C=C(C)[C@@H](O)[C@@H](OC)C(=O)[C@H](C)C[C@H](C)/C=C/C=C/C=C1C` was tested, and the growth was 71.6%. `CC(=O)OCCC(C)CCC=C(C)C` (stereo unspecified) showed a growth of 114%. Work on `CCOC(=O)c1cc(/C=C/c2cccc(Cl)c2)on1` yielded a growth of 96.1%. With `COC(=O)C(C)Oc1ccc(OC#N)cc1` (stereo unspecified) the growth was 100%. Molecule `Cc1cc(N)ccc1-c1ccc(N)cc1C` has a growth of 104%. `CCC1NC(=O)C(NC(=O)c2ncccc2O)C(C)OC(=O)C(c2ccccc2)NC(=O)C2CC(=O)CCN2C(=O)C(Cc2ccc(N(C)C)cc2)N(C)C(=O)C2CCCN2C1=O` (stereo unspecified) (tested in a mixture with another compound) ({Picolinoyl(3-OH)}-T[Abu]P[ξNMePhe(4-NMe2)][ξPip(4-oxo)][Phg]; ester 1-C; configuration not given here) was tested, and the growth was 87.2%. For `COc1ccc2c(NCCCCCCCCNc3c4ccccc4nc4cc(OC)ccc34)c3ccccc3nc2c1`, the growth was -74.3% (active). In the case of `CC1(O)OC(COc2ccc(Cl)cc2)COC1O` (stereo unspecified), the growth is reported as 104%. In the case of `CCN(CC)C(=O)/C=C(/C)c1ccccc1`, the growth is reported as 106%. `N=c1c(C(=O)OCc2ccccc2)ncc(CCl)n1O` gave a growth of 98.6%. Molecule `COC(=O)c1[nH]c(=O)c(C#N)c(C(=O)OC)c1C(=O)c1ccccc1` has a growth of 101%. Work on `CCCNC(=O)c1ccc(S(N)(=O)=O)cc1` yielded a growth of 121%. Molecule `O=C(c1ccc(O)cc1)c1ccc(O)cc1` has a growth of 95.3%. Molecule `NC(=O)N/N=C\c1ccco1` has a growth of 94.1%. `O=S(=O)(O)CC(O)CN1CCN(CCO)CC1` (stereo unspecified) was tested, and the growth was 112%. Molecule `Cc1ccc(C)n1-c1ccsc1C(=O)NNC(=O)C(Cl)Cl` has a growth of 98.6%. With `O=c1cc(-c2ccccc2)oc2c1ccc1ccccc12` the growth was 96%. For `Oc1ccc(N=Nc2ccc(Br)cc2)c(O)c1`, the growth was 67%. Work on `O=c1c2ccccc2c(Br)c(Br)c2ccccc12` yielded a growth of 119%. `C/C(=C\c1cc(Cl)ccc1OCC(=O)O)[N+](=O)[O-]` gave a growth of 118%. With `COC(=O)/C=C\C(=O)OC` the growth was 125%. In the case of `O=C(O)c1cc([N+](=O)[O-])ccc1Cl`, the growth is reported as 117%. With `N#Cc1c(N)sc(=S)c2c1CCCC2` the growth was 123%. Work on `CCOC(=O)c1[nH]c(C)c(C(=O)O)c1C` yielded a growth of 91.8%. Molecule `C#C[C@H]1CCCCCC1O` (stereo partly specified) has a growth of 104%. `Nc1nc(N)c2cc(S(=O)(=O)c3cccc(C(F)(F)F)c3)ccc2n1` gave a growth of 52.1%. `CCN(CC)CCCC(C)Nc1ccnc(/C=C/c2ccc(Cl)cc2)c1` (stereo unspecified) was tested, and the growth was 21.3%.

What follows are molecules tested on HOP-62 NSCLC in the same assay as above. Conditions: 10 µM.
In the case of `Nc1nc2c(c(-c3nc(N)nc4c3CCc3ccccc3-4)n1)CCc1ccccc1-2`, the growth is reported as 91.4%. `CCOC(=O)CCCS(C)(=O)=O` gave a growth of 102%. Molecule `COc1ccccc1NC(=O)C1=C(C)NC(C)=C(C(=O)Nc2ccccc2OC)C1c1cccc([N+](=O)[O-])c1` has a growth of 68.5%. `O=C(c1ccccc1)C1CCC1` showed a growth of 94.5%. `CCOC(=O)C(=O)C=P(c1ccccc1)(c1ccccc1)c1ccccc1` was tested, and the growth was 98.1%. In the case of `O=[N+]([O-])c1cccc(C(F)(F)F)c1`, the growth is reported as 96.9%. For `CCCC(=O)Nc1ccc2c(c1)CN1C(=O)c3ccccc3C1=N2`, the growth was 104%. In the case of `CC(C)=NNc1ccc([N+](=O)[O-])cc1[N+](=O)[O-]`, the growth is reported as 87.9%. Work on `CC(=O)OCC1=CC2OC(=O)C3=COC(OC4OC(CO)C(O)C(O)C4O)C1C32` (stereo unspecified) yielded a growth of 108%. `COc1nc(N)nc2c1ncn2C1OC(CO)CC1O` (stereo unspecified) was tested, and the growth was 100%. `Nc1ccc(C(=O)c2ccc(N)c(Br)c2)cc1Br` showed a growth of 29.5%. `CO[C@H]1C[C@@H]2CC[C@@H](C)[C@@](O)(O2)C(=O)C(=O)N2CCCC[C@H]2C(=O)O[C@H]([C@H](C)C[C@@H]2CC[C@@H](O)[C@H](OC)C2)CC(=O)[C@H](C)C=C(C)[C@@H](O)[C@@H](OC)C(=O)[C@H](C)C[C@H](C)/C=C/C=C/C=C1C` showed a growth of 60.7%. `CC(=O)OCCC(C)CCC=C(C)C` (stereo unspecified) gave a growth of 108%. Work on `CCOC(=O)c1cc(/C=C/c2cccc(Cl)c2)on1` yielded a growth of 99.9%. `COC(=O)C(C)Oc1ccc(OC#N)cc1` (stereo unspecified) was tested, and the growth was 98.2%. Work on `Cc1cc(N)ccc1-c1ccc(N)cc1C` yielded a growth of 89.9%. For `CCC1NC(=O)C(NC(=O)c2ncccc2O)C(C)OC(=O)C(c2ccccc2)NC(=O)C2CC(=O)CCN2C(=O)C(Cc2ccc(N(C)C)cc2)N(C)C(=O)C2CCCN2C1=O` (stereo unspecified) (tested in a mixture with another compound) ({Picolinoyl(3-OH)}-T[Abu]P[ξNMePhe(4-NMe2)][ξPip(4-oxo)][Phg]; ester 1-C; configuration not given here), the growth was 87.7%. For `COc1ccc2c(NCCCCCCCCNc3c4ccccc4nc4cc(OC)ccc34)c3ccccc3nc2c1`, the growth was -99.2% (active). Work on `CC1(O)OC(COc2ccc(Cl)cc2)COC1O` (stereo unspecified) yielded a growth of 106%. With `CCN(CC)C(=O)/C=C(/C)c1ccccc1` the growth was 109%. Work on `N=c1c(C(=O)OCc2ccccc2)ncc(CCl)n1O` yielded a growth of 95.7%. `COC(=O)c1[nH]c(=O)c(C#N)c(C(=O)OC)c1C(=O)c1ccccc1` gave a growth of 94.2%. `CCCNC(=O)c1ccc(S(N)(=O)=O)cc1` was tested, and the growth was 82.8%. `O=C(c1ccc(O)cc1)c1ccc(O)cc1` was tested, and the growth was 97.8%. `NC(=O)N/N=C\c1ccco1` was tested, and the growth was 112%. `O=S(=O)(O)CC(O)CN1CCN(CCO)CC1` (stereo unspecified) showed a growth of 110%. In the case of `Cc1ccc(C)n1-c1ccsc1C(=O)NNC(=O)C(Cl)Cl`, the growth is reported as 96.6%. In the case of `O=c1cc(-c2ccccc2)oc2c1ccc1ccccc12`, the growth is reported as 99.5%. Molecule `Oc1ccc(N=Nc2ccc(Br)cc2)c(O)c1` has a growth of 27.5%. For `O=c1c2ccccc2c(Br)c(Br)c2ccccc12`, the growth was 112%. Work on `C/C(=C\c1cc(Cl)ccc1OCC(=O)O)[N+](=O)[O-]` yielded a growth of 103%. For `COC(=O)/C=C\C(=O)OC`, the growth was 113%. In the case of `O=C(O)c1cc([N+](=O)[O-])ccc1Cl`, the growth is reported as 113%. With `N#Cc1c(N)sc(=S)c2c1CCCC2` the growth was 104%. For `CCOC(=O)c1[nH]c(C)c(C(=O)O)c1C`, the growth was 111%. For `C#C[C@H]1CCCCCC1O` (stereo partly specified), the growth was 105%. With `Nc1nc(N)c2cc(S(=O)(=O)c3cccc(C(F)(F)F)c3)ccc2n1` the growth was 76.6%. Work on `CCN(CC)CCCC(C)Nc1ccnc(/C=C/c2ccc(Cl)cc2)c1` (stereo unspecified) yielded a growth of 38.4%.

Source: PubChem BioAssay (NCI)
